Compounds with a hit are over-represented: about 1.2% of the library has one in this group of screens.
PolyA inh = polyadenylation inhibitors in yeast reporter cells, primary screen, luminescence, S. cerevisiae. 300,000 compounds, 0.02% hits. activity score, % at 12 µM. AID 1875, 2009. S. cerevisiae SKY197-pL101 polyadenylation reporter, beta-gal luminescence; efflux-impaired pdr1/pdr3 knockout yeast; score 100 = 6 SD above DMSO;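 active = lowest replicate activity score at least 50, where 100 means six control SD above control mean; inconclusive = lowest score under 50 but half or more replicates reach 50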;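 also: yeast exposed to compound for 9 h at 30 °C; higher score means more reporter readthrough which indicates perturbed polyadenylation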
APOBEC3G inh = APOBEC3G DNA deaminase inhibitors, primary screen, biochemical, fluorescence, single-stranded DNA substrate, uHTS; DNA dC->dU-editing enzyme APOBEC-3G (Homo sapiens), Q9HC16; recombinant A3G, ssDNA deamination FAM/TAMRA fluorescence; inhibition, % at 20 µM; 330,000 compounds, 0.28% hits; AID 493012, 2011;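 active = inhibition of at least 40% at 20 µM, with no more than 30% in the related APOBEC3A deaminase screen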;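 also: plate controls were DMSO wells with A3G for no effect and wells lacking A3G enzyme for full effect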
Target sequence (Q9HC16 whole entry, looked up): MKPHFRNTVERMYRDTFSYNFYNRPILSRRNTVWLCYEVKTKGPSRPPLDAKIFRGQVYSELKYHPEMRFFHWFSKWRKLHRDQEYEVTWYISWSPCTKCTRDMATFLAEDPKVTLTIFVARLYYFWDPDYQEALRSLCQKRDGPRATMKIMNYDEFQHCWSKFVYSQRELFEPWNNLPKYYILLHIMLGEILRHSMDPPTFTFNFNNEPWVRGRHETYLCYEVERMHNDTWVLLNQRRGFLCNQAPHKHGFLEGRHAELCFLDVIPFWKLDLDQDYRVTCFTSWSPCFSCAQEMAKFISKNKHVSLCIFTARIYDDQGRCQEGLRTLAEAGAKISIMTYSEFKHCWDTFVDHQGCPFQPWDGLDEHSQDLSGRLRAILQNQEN
A3A deaminase = APOBEC3A ssDNA deaminase inhibitors, primary screen, selectivity assay for APOBEC3G inhibitor project, biochemical, FAM/TAMRA oligo cleavage fluorescence | DNA dC->dU-editing enzyme APOBEC-3A (Homo sapiens), P31941 | recombinant A3A, FAM/TAMRA ssDNA deamination fluorescence | inhibition, % at 20 µM | 330,000 compounds, 0.41% hits;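 active = at least 40% inhibition at 20 µM here, with at most 30% in a related deaminase screen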;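 also: plate controls were A3A with DMSO for no effect and wells lacking A3A enzyme for full effect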
NALP1 yeast inh = NALP1 inflammasome inhibitors in reconstituted yeast, colorimetric, S. cerevisiae, triplicate retest; S. cerevisiae NALP1/ASC/caspase-1 growth, X-gal OD620, 72 h; inhibition, % at 10 µM; 280,000 compounds, 0.61% hits; AID 2071, 2009; in the data active = inhibition mostly above about 24%, no sharp cut-off; inactive = mostly below about 32%
A3G conf = APOBEC3G deaminase inhibitor retest, confirmation, biochemical, fluorescence, single-stranded DNA substrate, single concentration; shares compounds with APOBEC3G inh; recombinant A3G ssDNA deaminase, UDG/FAM-TAMRA fluorescence; inhibition, % at 20 µM; 890 compounds, 72% hits; AID 493152, 2011;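 active = inhibition reaching a set limit in any replicate at 20 µM, the limit being 80% of the first screen's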
UDG A3G counter = E. coli UDG inhibitors, confirmation, counter-screen for APOBEC3G inhibitor project, biochemical, single concentration, fluorescence, FAM/TAMRA oligo. UDG counterscreen. shares compounds with APOBEC3G inh. 710 tested, under 10 active. inhibition, % at 20 µM;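 active = compounds giving 40% or more inhibition at 20 µM in any one of the three replicates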;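 also: plate controls were DMSO wells with UDG and oligo for no effect and DMSO wells lacking both for full effect; inhibitors lower the FAM signal released by uracil excision and alkaline cleavage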
Target sequence (P12295 whole entry, looked up): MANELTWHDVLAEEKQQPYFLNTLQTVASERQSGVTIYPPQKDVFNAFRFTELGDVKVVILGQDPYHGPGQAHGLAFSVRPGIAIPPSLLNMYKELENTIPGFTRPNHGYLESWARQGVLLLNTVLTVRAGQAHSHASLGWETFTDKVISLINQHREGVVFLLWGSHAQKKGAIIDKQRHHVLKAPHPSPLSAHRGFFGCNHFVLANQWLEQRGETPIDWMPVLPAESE
* hit, by the source's call; ? = inconclusive; / = not tested or not shown.

SMILES	PolyA inh	APOBEC3G inh	A3A deaminase	NALP1 yeast inh	A3G conf	UDG A3G counter
Nc1ncnc2c1ncn2[C@@H]1O[C@H](CNCc2ccccc2OCc2ccc(Cl)cc2Cl)[C@@H](O)[C@H]1O	/	-4	-2	/	/	/
CCCCN1/C(=C/c2cccc[n+]2C)Sc2cc(NC(C)=O)ccc21	17	32	80	10	/	/
O=C(CSC(=O)c1ccccc1)Nc1ccccc1F	/	41*	1	/	37*	-3
Cc1ccc(CSc2nc3c(c(N(C)C)n2)CCCC3)cc1	-19	-2	3	36	/	/
COc1ccc(/C=C/C(=O)c2ccc3c(c2)OCCO3)cc1[N+](=O)[O-]	-12	-2	1	6	/	/
CCC1(C)CC(C(N)=S)CCO1 (stereo not given)	9	57*	1	-2	45*	4
CN(CC(=O)Nc1ccccc1Cl)C(=O)COC(=O)/C=C/c1cccc(C(F)(F)F)c1	/	-5	-2	/	/	/
COc1ccc(-c2cc(C3CCN(Cc4ccc([N+](=O)[O-])cc4)CC3)[nH]n2)cc1	-2	-9	-1	8	/	/
Cc1cc(C)cc(Nc2nc(-c3ccc(S(=O)(=O)N4CCCC4)cc3)cs2)c1	-1	-6	-2	-22	/	/
Cc1ccc2c(c1C)NC(=O)C2(O)CC(=O)c1ccc2c(c1)OCO2 (stereo not given)	5	-4	1	8	/	/
Cc1ccc(C(=O)NNC(=S)NC(=O)COc2ccccc2)cc1	8	53*	-4	-23	50*	-4
COc1cnc(NS(=O)(=O)c2ccc(N)cc2)nc1	-1	50*	18	14	20*	-2
NC(=O)c1ccc(CN2CCc3ccccc3C2)cc1	2	-1	4	12	/	/
O=[N+]([O-])c1ccc(N2CCN(c3ccc(O)cc3)CC2)cn1	-13	47*	2	0	13	/
CCOc1cc(C(=O)NN=C2CCCC2)cc(OCC)c1OCC	12	-7	1	11	/	/
CCOC(=O)c1sc(=S)n(C)c1NC(=O)c1ccc(OC)cc1	-3	53*	0	19	59*	-6
C=C(C)C(=O)Nc1ccc2c(c1)OCCOCCOCCO2	4	78*	20	/	86*	/
COc1cccc(C2CC(=O)N3CN(c4ccccc4F)CSC3=C2C#N)c1 (stereo not given)	-13	57*	-2	-2	31*	-2
O=C(COC(=O)Cc1cccc(F)c1)NCCc1ccccc1	/	-6	-3	/	/	/
S=c1[nH]nc(-c2cc(-c3ccccc3)n[nH]2)n1/N=C/c1ccc(Cl)c(Cl)c1	-2	13	-2	9	/	/
Cc1cc(NC(=O)CCCC(=O)NCc2ccccc2)no1	-12	44*	0	7	0	/
Nc1cc(S(=O)(=O)Nc2ccccc2Cl)ccc1N1CCCCC1	/	49*	3	/	47*	2
CC(CCc1ccccc1)NC(=O)CN1CCN(c2ccc(O)cc2)CC1 (stereo not given)	-9	18	4	7	/	/
O=C(Nc1nnc(COc2ccc(Cl)cc2)s1)c1ccco1	12	71*	5	4	43*	-3
Cc1cc(OCC(=O)N(C)c2ccccc2)cc2c1C(=O)CC(C)(C)O2	-4	59*	2	15	1	/
SMILES	PolyA inh	APOBEC3G inh	A3A deaminase	NALP1 yeast inh	A3G conf	UDG A3G counter
CCN1CCN(c2ccc(S(=O)(=O)N3CCCCC3)cc2NC(=O)COc2ccccc2)CC1	6	-9	13	/	/	/
O=C(Cc1ccc(Cl)cc1)c1c[nH]c(C(=O)NCCCN2CCOCC2)c1	14	-5	2	6	/	/
CCc1cc(C(=O)N2CCCC(C(=O)c3ccc(Oc4ccccc4)cc3)C2)n(C)n1 (stereo not given)	-10	-8	-2	4	/	/
COc1cc(C2CC(=O)N3CN(c4ccccc4C)CSC3=C2C#N)cc(OC)c1OC (stereo not given)	12	49*	0	21	33*	/
CCc1n[nH]c(=S)n1/N=C/c1c(O)ccc2ccccc12	-4	52*	-5	-3	75*	3
COc1ccccc1NS(=O)(=O)c1cc(N)ccc1N1CCCCC1	8	49*	5	2	62*	0
COc1cc(/C=N/N2CCN(Cc3ccc(C)cc3)CC2)cc(OC)c1O	26	54*	1	8	-1	/
COc1cccc(OC)c1C(=O)OCC(=O)N(C)c1ccccc1	5	0	2	14	/	/
Cc1ccnc(NC(=S)N2CCN(c3cccc(C(F)(F)F)c3)CC2)c1	-9	3	-2	-11	/	/
CCCNC(=O)Cn1sc2nc(C)cc(C)c2c1=O	-1	60*	-11	/	77*	0
CC(NC(=O)c1sc2cc([N+](=O)[O-])ccc2c1Cl)C(C)(C)C (stereo not given)	-14	55*	1	1	69*	-3
Cc1ccc2c(c1)-c1c(ssc1=S)C(C)(C)N2C(=O)c1ccco1	-8	42*	0	13	55*	-4
O=C1CC(c2ccc(O)c(O)c2)Oc2c1ccc(O)c2O (stereo not given)	/	41*	25	-5	55*	/
N#Cc1cnc(N)c(Br)c1	1	3	6	-5	/	/
COc1ccc(NC(=O)NNC(=O)COc2ccc3ccccc3c2)cc1OC	3	-2	0	3	/	/
Cc1ccc(Oc2ccc(/C=N/O)cn2)cc1	3	61*	-5	13	-1	-4
COc1cccc(/C=N/n2c(-c3cc(C)[nH]n3)n[nH]c2=S)c1OC	24	43*	-3	-70	85*	-4
O=C(Nc1ccc(Br)cc1)C1CCCC1	-11	0	-2	0	/	/
CC(CN1CCOCC1)OC(=O)CCc1ccccc1 (stereo not given)	-9	-1	1	4	/	/
CC1(C)O[C@@H]2[C@H](O1)[C@@H](COS(=O)(=O)O)O[C@H]2n1c(=S)[nH]c2c(=O)[nH]c(N)nc21	/	49*	-2	/	74*	-2
O=C(CNc1cc(S(=O)(=O)N2CCOCC2)ccc1N1CCOCC1)Nc1cccc(C(F)(F)F)c1	/	41*	2	/	3	/

Screening data (PubChem)
